PubChem BioAssay (NCATS)
Inconclusive results are not listed. The source made the active and inactive calls. Calls follow the shape of the dose curve; as a rule, active = well fitted inhibition curve with a large enough effect; inconclusive = small, poorly fitted or top-dose-only effect, or effect the other way; inactive = flat fitted curve, though single readings scatter.

Assay: qHTS for Inhibitors of Plasmodium falciparum (GB4) proliferation (AID 504315);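 also: 0% = DMSO vehicle and -100% = 0.29 µM artemisinin control; nearly all actives have a fitted effect of over 50% in size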
Details: P. falciparum GB4 in erythrocytes, SYBR Green DNA, 72 h; series mostly up to 6.7 µM; activity change, negative = inhibition: at the top concentration
Source text: Plasmodium falciparum is a virulent malarial parasite that kills 1-2 million people worldwide each year. Malaria not only inflicts tremendous suffering and morbidity on the human population, but has dramatically influenced the course of civilization with profound sociological and economic implications (Shah, S. 2010). Transmitted by mosquitoes, the sporozoite form of the parasite enters the blood stream to infect hepatocytes, where they become merozoites that infect red blood cells (erythrocytes). Within erythrocytes, merozoites begin a […] cycle of growth and division, after which the parasite is released to infect new red blood cells. Gametocytes, which form within erythrocytes as well, circulate in the bloodstream and are ingested by the mosquito, thereby completing the life cycle (see CDC website). To profile malarial lines for differential chemical responses and to identify inhibitors of malarial growth, an assay that measures P. falciparum growth and replication within erythrocytes was employed. This assay uses a DNA binding fluorescent dye (SYBR Green) to detect parasite DNA following cell lysis. Because mature erythrocytes lack DNA, only Plasmodium-derived DNA is detected. The P. falciparum line cp250, derived from a malarial isolate from Cambodia, (Mu, J., et al. 2010) was added to the panel of lines, Dd2, HB3, 7G8 and GB4 in this study. Laboratory of Assay Development and Screening Technology [ADST] and NIH Chemical Genomics Center [NCGC] Boston University, Chemistry Department, Center for Chemical Methodology and Library Development [CMLD-BU] NIH National Institute of Allergy and Infectious Diseases [NIAID]
ADST Assay Protocol Summary: The 1536-well SYBR Green viability assay was based on the method of Bennett et al (2004) and described previously in 1536-well format (Yuan J., et al. 2009). For screening 3 ul culture medium was dispensed into 1536 well black clear bottom plates (Aurora Biotechnologies) using a Multidrop Combi (Thermo Fisher Scientific Inc.), 23 nL compounds in DMSO were added by a pin transfer (Cleveland, P.H. and Koutz, P.J, 2005) using a pin tool-based delivery system (Kalypsys), and 5 ul of erythrocytes infected with P. falciparum one of five lines (cp250, Dd2, HB3, 7G8 or GB4, 0.3% parasitemia, 2.5% hematocrit final concentration) were added. The plates were incubated at 37C in a humidified incubator in 5% CO2 for 72 h, and 2 ul lysis buffer (20 mM Tris HCl, 10 mM EDTA, 0.16% saponin, 1.6% triton X, 10X SYBR Green I (supplied as 10,000X final concentration by Invitrogen) was added to each well. The plates were mixed for 25 sec with gentle shaking and incubated overnight at room temperature in the dark. The following morning, fluorescence intensity at 485(14) nm excitation and 535(25) nm emission wavelengths was measured on an EnVision (Perkin Elmer) plate reader. Plate reads were normalized relative to the control inhibitor (0.29 uM artemisinin) and vehicle (DMSO) wells present on each plate and then corrected by an algorithm using vehicle-only control plates at the beginning and end of the compound plate stack. References Shah, S. (2010). The Fever: how malaria has ruled humankind for 500,000 years. New York, Sarah Crichton Books. CDC web site, http://www.cdc.gov/malaria/about/biology/index.html Mu, J., Myers, R.A., Jiang, H., Liu, S., Ricklefs, S., Waisberg, M., Chotivanich, K., Wilairatana, P., Krudsood, S., White, N.J., et Plasmodium falciparum genome-wide scans for positive selection, recombination hot spots and resistance to antimalarial drugs Nature Genetics 2010, 42, pp 268-271 Bennett TN, Paguio, M., Gligorijevic, B., Seudieu, C., Kosar, A. D., Davidson, E., and Roepe, P. D. Novel, rapid, and inexpensive cell-based quantification of antimalarial drug efficacy Antimicrobial Agents Chemother. 2004, 48(5): pp 1807-10 Yuan J, Johnson RL, Huang RL, Wichterman J, Jiang HY, Hayton K, Fidock DA, Wellems TE, Inglese J, Austin CP, Su XZ. […]

| SMILES | activity change, negative = inhibition | outcome |
| --- | --- | --- |
| CCOC(=O)[C@]12C[C@@H]3CCN(C(=O)N(C(C)=O)[C@@H]1c1ccccc1)[C@@H]32 | -7.45% (inactive) | – |
| CCOC(=O)[C@]12C[C@@H]3OCCN(C(=O)N[C@@H]1c1ccccc1)[C@@H]32 | 2.07% (inactive) | – |
| CC(=O)[C@]12[C@H](c3ccccc3)[C@@H]3CCN(C(=O)N[C@H]1c1ccccc1)[C@@]32C | 1.03% (inactive) | – |
| COC(=O)C1=C[C@H]([C@@H](C)[C@H](OC)c2ccccc2Br)[C@H]2[C@H]1c1ccccc1N2C | -4.34% (inactive) | – |
| COC(=O)[C@@]1(C=C2c3ccc(F)cc3[C@@H](OC)[C@@H]2C)[C@@H]2c3ccccc3O[C@@H]21 | -14.4% (inactive) | – |
| COC(=O)[C@@]1(C=C[C@@H](C)[C@H](OC)c2ccccc2Br)[C@@H]2Oc3ccccc3[C@@H]21 | -5.06% (inactive) | – |
| COC(=O)C1(C)C2CC(C)C(c3ccccc32)N1C(=O)C(F)(F)F (stereo not drawn) | 3.3% (inactive) | – |
| C=C1[C@@H]2CCN3C(=O)N[C@@H](c4ccccc4)[C@@]1(C(=O)OCC)C23 (stereo partly drawn) | -1.09% (inactive) | – |
| CCOC(=O)[C@@]12C3[C@@H](CCN3C(=O)N[C@@H]1c1ccccc1)[C@@H]2C (stereo partly drawn) | -6.73% (inactive) | – |
| C=C(C)C(=O)CP(=O)(OCC)OCC | 13.1% (inactive) | – |
| CCOC(=O)[C@]12C[C@]3(OC)CCN(C(=O)N[C@@H]1c1ccccc1)[C@@H]32 | 0.446% (inactive) | – |
| COC(=O)[C@]12C[C@@H]3CCN(C(=O)N[C@@H]1c1ccccc1)[C@@]32C | -4.75% (inactive) | – |
| COC(=O)[C@@H]1[C@@H](c2ccccc2)[C@H]2C(=O)c3c(OC)cc(OC)cc3O[C@@]12c1ccc(OC)cc1 | -3.85% (inactive) | – |
| COC(=O)C1=C2CCO[C@@H]2[C@H]2[C@@H](C)[C@H](OC)c3ccccc3[C@H]12 | -8.33% (inactive) | – |
| COC(=O)C1=C2CCCO[C@H]2[C@@H]2[C@@H](C)[C@H](OC)c3ccccc3[C@@H]12 | 4% (inactive) | – |
| COC(=O)[C@@]1(C=C2c3ccccc3[C@@H](OC)[C@@H]2C)[C@@H]2Oc3ccccc3[C@@H]21 | 3.21% (inactive) | – |
| CO[C@@H]1c2ccccc2[C@H]2C(C(=O)O)c3c(n(C)c4ccccc34)[C@H]2[C@H]1C (stereo partly drawn) | -11.2% (inactive) | – |
| COC(=O)C12CC3=CCC4C(=O)N(c5ccccc5)C(=O)C4C3Cc3ccccc3[C@H]1CNC2=O (stereo partly drawn) | -11.4% (inactive) | – |
| CC(=O)[C@]12C[C@@H]3CCCN(C(=O)N[C@@H]1c1ccccc1)[C@@H]32 | 0.674% (inactive) | – |
| COC(=O)[C@@]1(C=C2c3ccc(F)cc3[C@@H](OC)[C@@H]2C)[C@@H]2Oc3ccccc3[C@@H]21 | -10.1% (inactive) | – |
| COC(=O)C1=C2CCO[C@H]2[C@@H]2[C@@H](C)[C@H](OC)c3ccccc3[C@@H]12 | -3.26% (inactive) | – |
| CCOC(=O)[C@]12C[C@]3(C)CCN(C(=O)N[C@@H]1c1ccccc1)[C@@H]32 | 8.41% (inactive) | – |
| CCC[C@]12CCN3C(=O)N[C@@H](c4ccccc4)[C@](C(=O)OCC)(C1)[C@H]32 | -3.65% (inactive) | – |
| COC(=O)C1=NN=C(C(=O)OC)[C@@]2(C)c3ccccc3NC12 (stereo partly drawn) | 12.5% (inactive) | – |
| CC(=O)[C@]12C[C@]3(C)CCCN(C(=O)N[C@@H]1c1ccccc1)C32 (stereo partly drawn) | -1.97% (inactive) | – |
| CCOC(=O)[C@]12C[C@]3(C)CCCN(C(=O)N[C@@H]1c1ccccc1)[C@@H]32 | 11.4% (inactive) | – |
| COC(=O)[C@@]12Cc3ccccc3[C@H]1C[C@H](C)[C@@H](C)N2C(=O)C(F)(F)F | -9.72% (inactive) | – |
| COC(=O)C1C2CC(C)C(c3ccccc32)N1C(=O)C(F)(F)F (stereo not drawn) | – | inactive |
